Compound activity deposited in PubChem by several laboratories.
Hsp70 activator: switches on Hsp70 transcription; activation, % at 10 µM; 0.04% of 200,000 active; HeLa Hsp70 promoter luciferase reporter, luminescence; scaled: vehicle 0, proteasome-inhibitor control 100%; AID 1203;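 active means activation above the mean across all tested compounds plus 3 SD, cutoff set per campaign, cut at about 5.5% in these data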;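 further: 100% = MG132 at 30 µM as the positive control and 0% = DMSO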
Wee1 degr inh: human Wee1 degradation inhibition, primary screen; P30291; HeLa Luc-Wee1K328M stability, luciferase luminescence; 100% = proteasome inhibitor MG132 effect; reporter increase, % at 5 µM; 1.2% of 220,000 active; AID 1321;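 active means activation above the mean of all tested compounds plus 3 SD, set per screening run, cut at about 8.8% in these data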;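 further: cells exposed to compound for 20 h before luminescence read; 0% = DMSO alone and 100% = MG132 at 30 µM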
HSV augment: increases HSV replication in cells. HSV replication augmentation in cells, fold increase. 0.005% of 220,000 active. maximum fold increase; in the data active means maximum fold increase above about 1.5; tested in PC3 cells
DTT redox prof: compounds producing H2O2 with reducing agent – biochemical, NIH compound library profiling, artefact control for MLSCN library redox annotation, primary screen; DTT-dependent redox cycling H2O2, phenol red/HRP absorbance; 100% = 100 µM peroxide control, 0% = buffer; activation, % at 10 µM; 0.03% of 200,000 active; AID 878;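 active means activation of at least 50% relative to the plate's high and low controls in the primary single-dose screen; inactive means activation below 50%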;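 further: compound incubated with DTT at 0.8 mM final as the reducing agent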
p97 ATPase inh: human p97 ATPase inhibition; P55072; recombinant p97 ATPase, Kinase-Glo ATP luminescence, 3 h; inhibition, % at 8 µM; 0.42% of 220,000 active; AID 1481; in the data active means inhibition above about 15%;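 further: 0% = DMSO vehicle and 100% = wells lacking enzyme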
An asterisk follows results filed as active; i = inactive; . = no result shown. Most compounds without a hit are left out; they make up all but 1.6% or so of the library.

SMILES	Hsp70 activator	Wee1 degr inh	HSV augment	DTT redox prof	p97 ATPase inh
CN(/C=C/c1c([N+](=O)[O-])c(=O)n(C)c(=O)n1C)c1ccccc1	0	9.4*	i	-1	-3
Cc1ccc(S(=O)(=O)NC(=O)c2ccccc2)cc1C(C)C	0	-3	i	0	4
CCOC(=O)C1(CCCc2ccccc2)CCN(C(=O)c2cnc(C)cn2)CC1	0	6	i	-1	0
CCCC(=O)Nc1nc2ccc(NC(=O)c3ccc(Br)o3)cc2s1	0	9.5*	i	0	-5
O=C(/C=C/c1ccccc1)c1ccc(NC2=NCCCS2)cc1	0	-3	i	5	3
Cn1c(=O)c(=O)n(C)c2cc(S(=O)(=O)N3CCOCC3)ccc21	0	12*	i	-2	7
CCN1CCN(S(=O)(=O)c2ccc3[nH]c(=O)oc3c2)CC1	0	4	i	0	0
NC1=NC2(CCCCC2)N(c2ccc(F)cc2)C(N)=N1	0	-1	i	0	2
COc1ccc(CCNC(=O)CCCCCNc2nc(=S)[nH]c3ccccc23)cc1OC	0	10*	i	3	3
Cc1ccc(NC(=O)C23CCC(C)(C(=O)[C@H]2Br)C3(C)C)cc1 (some centres not stated)	.	10*	i	.	4
Cc1nn(C)c(C)c1NS(=O)(=O)c1ccc(N2CCCC2=O)cc1	0	0	i	0	1
CC(C)Oc1cccc(-c2cc(C(=O)N3CCN(c4ncccn4)CC3)c3ccccc3n2)c1	0	9.3*	i	1	0
CCn1cc(C(=O)NCc2ccco2)c(=O)c2cc(S(=O)(=O)N3CCCC3)ccc21	0	0	.	1	0
C#CCOCCOCCOCCNc1nc(N2CCN(C(=O)[C@H]([C@@H](C)CC)n3cc([C@@H](N)Cc4ccc(O)cc4)nn3)CC2)nc(N2CCN(C(=O)[C@H](Cc3ccc(O)cc3)n3cc([C@@H](N)CC(C)C)nn3)CC2)n1	0	0	i	-1	14
CCOc1ccc(N2C(=O)C(Cl)=C(Nc3ccccc3O)C2=O)cc1	0	3	i	0	2
COc1ccc(N=N/C(=C\O)C(=O)c2ccco2)cc1	0	-2	i	0	2
Cc1nc2c(C(=O)NCc3ccccc3Cl)c[nH]n2c(=O)c1Cl	0	0	i	-4	15*
CCN(c1ccccc1)S(=O)(=O)c1cc(NC(=O)CSc2n[nH]c(=O)[nH]c2=O)ccc1Cl	.	9.2*	i	.	5
N#Cc1c(NC(=O)CSc2ncnc3sccc23)oc(-c2ccco2)c1-c1ccco1	0	2	i	0	15*
Cc1nn(-c2nc3ccccc3[nH]2)c(N)c1-c1ccc(Cl)cc1	0	11*	i	0	1
O=C(O)CCCN1C(=O)C2C3CC(C2C1=O)C1C(c2ccccc2)c2sc(=O)[nH]c2SC31 (configuration not stated)	0	2	i	0	2
O=C(N/N=C/c1ccco1)c1ccncc1	0	15*	i	4	5
CN(C)/C=C/C(=O)c1ccc(Cl)cc1	0	11*	i	-1	1
COc1ccc2c(c1)C(=O)c1ccccc1CO2	0	3	.	0	3
O=C(O)CCCC(=O)N1CC(=O)Nc2ccccc21	0	9.1*	i	1	4
SMILES	Hsp70 activator	Wee1 degr inh	HSV augment	DTT redox prof	p97 ATPase inh
CCN(CC)S(=O)(=O)c1cccc(C(=O)N/N=C/c2ccc(O)c(O)c2O)c1	0	-2	i	0	7
CCn1c(COc2ccccc2OC)nnc1SCC#N	0	10*	i	0	-2
CN1CCN(C(=S)c2cn(Cc3ccc(F)cc3)c3ccccc23)CC1	0	9.2*	i	-1	-2
CCCOc1ccc(N2C(=O)CC(NCCc3ccc(S(N)(=O)=O)cc3)C2=O)cc1 (configuration not stated)	0	9.7*	i	0	5
COC(=O)c1ccccc1NC(=O)CSc1nccc(C)n1	0	10*	i	0	5
COC(=O)c1ccc(NC(=O)C2CCN(S(C)(=O)=O)CC2)cc1	1	11*	i	1	5
COc1ccc(N=C2NC(=O)/C(=C\c3ccco3)S2)cc1	0	2	i	0	1
